Test results as given in PubChem BioAssay (Tox21).
Inconclusive results are not listed. Calls of active or inactive are those of the source. The call rests on the fitted dose curve; in most records, active means well fitted activation curve with a large enough effect in the signal ratio in the repeat runs (not every such curve was filed as active); inconclusive means weak or mixed curves, or effect the other way; inactive means flat fitted curve, though single readings scatter; the % refers to the signal ratio.

These compounds were tested against Bile acid receptor (Homo sapiens) (UniProt Q96RI1) (assay: qHTS assay to identify small molecule agonists of the farnesoid-X-receptor (FXR) signaling pathway (AID 743220)). Conditions: HEK293T FXR-UAS-bla, beta-lactamase FRET ratio, 16 h; series mostly up to 62.6 µM; activation: at the top concentration.
Bile acid receptor (Homo sapiens), sequence (Q96RI1 whole entry, looked up): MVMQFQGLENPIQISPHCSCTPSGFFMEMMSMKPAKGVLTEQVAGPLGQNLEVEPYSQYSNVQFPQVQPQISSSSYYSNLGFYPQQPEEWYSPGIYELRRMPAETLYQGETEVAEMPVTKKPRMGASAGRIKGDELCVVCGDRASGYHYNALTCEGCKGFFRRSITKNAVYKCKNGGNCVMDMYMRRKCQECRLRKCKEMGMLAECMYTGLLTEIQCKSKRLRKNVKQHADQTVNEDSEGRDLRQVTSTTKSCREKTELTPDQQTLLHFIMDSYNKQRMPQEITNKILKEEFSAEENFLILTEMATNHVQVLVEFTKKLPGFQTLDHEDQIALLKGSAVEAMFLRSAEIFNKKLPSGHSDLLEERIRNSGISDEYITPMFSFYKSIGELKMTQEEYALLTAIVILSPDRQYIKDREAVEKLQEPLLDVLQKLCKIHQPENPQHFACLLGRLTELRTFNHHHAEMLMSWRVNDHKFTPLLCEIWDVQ
Description: National Center for Advancing Translational Sciences [NCATS]
NIH Chemical Genomics Center [NCGC]
U.S. Environmental Protection Agency [EPA]
National Institutes of Environmental Health Sciences [NIEHS]
National Toxicology Program [NTP]
U.S. Food and Drug Administration [FDA]
The farnesoid-X-receptor (FXR), a nuclear hormone receptor, is highly expressed in liver, intestine, kidney and adrenal cortex. Natural ligands of FXR are the bile acids (Cholic acid, Chenodeoxy cholic acid etc). FXR is an important regulator of diverse metabolic pathways, including the bile acid homeostasis, lipid and glucose metabolisms. FXR regulates the expression of target genes by binding either as a monomer or as a heterodimer with the retinoid X receptor (RXR). Numerous studies have reported that FXR exerts protective function during cholestasis, diabetes, liver regeneration, and cancer. To identify compounds that activate FXR signaling, GeneBLAzer FXR-UAS-bla HEK 293T cell line (Invitrogen, Carlsbad, CA) containing a beta-lactamase reporter gene under the control of a UAS response element was used to screen the Tox21 10K compound library.
Tox21 Assay Protocol Summary:
FXR-bla cells were dispensed at 5000 cells/5uL/well in 1536-well black wall/clear bottom plates using a Multidrop Combi (Thermo Fisher Scientific, Waltham, MA) dispenser. After the assay plates were incubated at 37C and 5% CO2 for 5 h, 23 nL of compounds dissolved in DMSO, positive controls or DMSO only was transferred to the assay plate by a Pintool station (Kalypsys, San Diego, CA). The assay plates were incubated at 37C for 16 h. After 1 uL of LiveBLAzerTM B/G FRET substrate was added using a Bioraptr Flying Reagent Dispenser (FRD) workstation (Beckman Coulter, Indianapolis, IN), the plates were incubated at room temperature for 2 h, and fluorescence intensity was measured by an Envision plate reader (PerkinElmer, Shelton, CT).
On the % scale 0 is the no-effect control and ±100 the full control effect.

| SMILES | outcome | activation |
| --- | --- | --- |
| CCCCCC1=CCCC1=O | inactive |  |
| CCCCOC(=O)COc1ccc(Cl)cc1Cl |  | -0.422% (inactive) |
| CCCCCOC(C)=O | inactive |  |
| CC1CCC(C(C)C)C(O)C1 (stereo not given) | inactive |  |
| O=C(CC(C(=O)OC1CCCCC1)S(=O)(=O)O)OC1CCCCC1 (stereo not given) | inactive |  |
| CC1=CC(=O)NS(=O)(=O)O1 | inactive |  |
| O=C(O)CC(C(=O)O)C(CC(=O)O)C(=O)O (stereo not given) | inactive |  |
| CC(O)COCC(C)O (stereo not given) | inactive |  |
| Nc1ccccc1[N+](=O)[O-] | inactive |  |
| O=S(=O)(O)c1ccc2ccccc2c1 | inactive |  |
| O=C(O)CCCCCCCCCCC(=O)O | inactive |  |
| O=c1[nH]c(=O)n([C@H]2C[C@H](O)[C@@H](CO)O2)cc1Br | inactive |  |
| CCCCCC/C(C=O)=C\c1ccccc1 | inactive |  |
| O=C=NCCCCCCN=C=O | inactive |  |
| OCc1cccnc1 | inactive |  |
| Cc1ccc2oc(=O)ccc2c1 |  | 0.218% [at 81.1 µM] (inactive) |
| c1ccc2c(c1)ccc1ccccc12 | inactive |  |
| C[Si](O[Si](C)(C)C)O[Si](C)(C)C | inactive |  |
| CCCCCCCCCCCCCCCO | inactive |  |
| Cc1cc(C)c(C)cc1C | inactive |  |

| SMILES | outcome | activation |
| --- | --- | --- |
| CCCCC(CC)COC(=O)CCCCC(=O)OCC(CC)CCCC (stereo not given) | inactive |  |
| Oc1cccc2ccccc12 |  | -0.685% (inactive) |
| CC(C)(N)CO | inactive |  |
| C=CCOC(=O)c1ccccc1C(=O)OCC=C | inactive |  |
| O=C(Oc1ccccc1)c1ccccc1 | inactive |  |
| OCC(CO)(CBr)CBr | inactive |  |
| Cc1ccc(S(N)(=O)=O)cc1 | inactive |  |
| O=C(O)c1cc(C(=O)O)cc(S(=O)(=O)O)c1 | inactive |  |
| O=c1[nH]nnc2ccccc12 | inactive |  |
| CN(C)CCOCCN(C)C | inactive |  |
| CSCCC=O |  | 0.0352% [at 81.1 µM] (inactive) |
| CC(=O)Nc1ccccc1 | inactive |  |
| CC1CCC2CC1C2(C)C (stereo not given) | inactive |  |
| CCCCC(CC)CO (stereo not given) | inactive |  |
| CC[C@H](C)C(=O)O[C@H]1C[C@@H](C)C=C2C=C[C@H](C)[C@H](CC[C@@H]3C[C@@H](O)CC(=O)O3)[C@H]21 | inactive |  |
| CCCCCCCCCC | inactive |  |
| CCCC(C)=O |  | 0.653% [at 81.1 µM] (inactive) |
| OC[C@H]1O[C@@](CO)(O[C@H]2O[C@H](CO)[C@@H](O)[C@H](O)[C@H]2O)[C@@H](O)[C@@H]1O | inactive |  |
| CCCCCCCCCCCCc1ccccc1 | inactive |  |
| CC(C)(C)[C@@H](O)[C@@H](Cc1ccc(Cl)cc1)n1cncn1 | inactive |  |
